The nature of assay [1]: Nuclear factor erythroid 2-related factor 2/antioxidant responsive element (Nrf2/ARE) small molecule agonists: qHTS cell viability counter screen in human keratinocytes (AID 1919968; active means well fitted curve in the direction sought with a large enough effect in the repeat runs; an effect the other way counts as inactive or inconclusive; further: nearly all actives have a fitted effect of over 55% in size). In short, it runs like this: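 KeratinoSens cells (HaCaT keratinocytes stably carrying an ARE-luciferase reporter) were seeded at 1,500 cells/well and rested 5 h at 37 C/5% CO2. They were then exposed to compounds in DMSO for 23 h. Viability was read by CellTiter-Fluor fluorescence after 1 h.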
(In general: qHTS replaces the single test concentration by a dilution series.)

Assay [2] can be described thus: Nuclear factor erythroid 2-related factor 2/antioxidant responsive element (Nrf2/ARE) small molecule agonists: luciferase reporter gene qHTS assay in human keratinocytes (AID 1919969). Further: nearly all actives have a fitted effect of over 35% in size. Background: Reporter assays use an easily measured gene product as a stand-in for the process of interest.
Assay [3] concerns the target Gonadotropin-releasing hormone receptor (Homo sapiens) (UniProt P30968). The assay is described as follows: Human gonadotropin-releasing hormone receptor (GnRHR) small molecule agonists, calcium flux assay in GnRHR-HEK293 cells (AID 1920063). Further: nearly all actives have a fitted effect of over 35% in size. The gist of the method:
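HEK293 cells stably expressing human GnRHR were plated 18 h at 37 °C, loaded with calcium dye 1 h at 37 °C, then given compound in agonist mode; fluorescence (Ex/Em 480/540) read kinetically for 3 min at 1 s intervals.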
In general terms: A change in cytosolic calcium serves as a functional read-out for many receptors and channels.

Assay [4] deals with KiSS-1 receptor (Homo sapiens) (UniProt Q969F8). The experiment in a line: Human kisspeptin (KISS1R) small molecule agonists, calcium flux assay in KISS1R-HEK293 cells (AID 1920064; active means well fitted curve in the direction sought with a large enough effect in the repeat runs; an effect the other way counts as inactive or inconclusive). In short, it runs like this:
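HEK293 cells stably expressing human KISS1R were plated 18 h at 37 °C, loaded with calcium dye for 1 h at 37 °C, then given compound by pin tool. Fluorescence (Ex/Em 480/540) was read kinetically for 3 min.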

Assay [5] in a line: G protein-coupled receptor (GPCR) small molecule agonists, calcium flux assay: HEK293 wild type cell line counter screen (AID 1920065). In short, it runs like this: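 Cells were plated and cultured 18 h at 37 C/5% CO2, then loaded with calcium dye for 1 h at 37 C. Compounds in DMSO were pin-transferred in agonist mode, and fluorescence (Ex/Em 480/540) was read kinetically for 3 min at 1 s intervals.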

The nature of assay [6]: p53 small molecule agonists, cell-based qHTS assay with human liver microsomes: qHTS cell viability counter screen (AID 1963579). Further: nearly all actives have a fitted effect of over 45% in size. In short, it runs like this:
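Cells carrying the p53 response-element beta-lactamase reporter are treated for 16 h at 37 C with test compounds in the presence of human liver microsomes and NADPH (both 0.5 mg/mL final); ATP-based CellTiter-Glo luminescence then reports viability.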

A short description of assay [7]: p53 small molecule agonists, cell-based qHTS assay with rat liver microsomes: qHTS cell viability counter screen (AID 1963580). Further: nearly all actives have a fitted effect of over 45% in size. In short, it runs like this:
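Viability is assessed in parallel with the p53 reporter read: HCT-116 p53RE-bla cells receive compounds plus rat microsomes and NADPH (0.5 mg/mL final apiece), incubate 16 h at 37 C, and then CellTiter-Glo luminescence is recorded.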

A short description of assay [8]: p53 small molecule agonists, cell-based qHTS assay: qHTS cell viability counter screen (AID 1963581). Further: nearly all actives have a fitted effect of over 45% in size. The gist of the method:
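p53RE-bla HCT-116 cells were exposed to compounds for 16 h at 37 C; after the beta-lactamase FRET read in the same wells, CellTiter-Glo was added and luminescence (intracellular ATP) read after 30 min at room temperature.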

Assay [9] is described as follows: p53 small molecule agonists, cell-based qHTS assay (AID 1963582; active means well fitted activation curve with a large enough effect in the signal ratio in the repeat runs, not every such curve was filed as active; the % refers to the signal ratio). In short, it runs like this:
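p53RE-bla beta-lactamase reporter cells rested 5 h at 37 C/5% CO2, then received compounds in DMSO by pin transfer and were incubated 16 h at 37 C. LiveBLAzer B/G FRET substrate was loaded for 2 h at room temperature before fluorescence reading.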

In assay [10] the target is 5-hydroxytryptamine receptor 2A (Homo sapiens) (UniProt P28223). The experiment in a line: 5-hydroxytryptamine receptor 2A (HTR2A) small molecule antagonists, cell-based qHTS assay (AID 1963586). Further: nearly all actives have a fitted effect of over 45% in size. In short, it runs like this:
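Antagonist-mode intracellular calcium assay: DOI (4 nM) added after 5 min compound pre-incubation at room temperature to dye-loaded HTR2A-CHO cells. Fluorescence followed for 3 min, sampled every second.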

Assay [11] shares this target. The experiment in a line: 5-hydroxytryptamine receptor 2A (HTR2A) small molecule agonists, cell-based qHTS assay (AID 1963587). Further: nearly all actives have a fitted effect of over 30% in size. The gist of the method: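 CHO cells stably expressing human HTR2A, plated 18 h, loaded with calcium dye 1 h at 37 C. Agonist mode: compounds added and intracellular calcium fluorescence recorded kinetically for 2 min at 1 sec intervals.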
Assay [12] addresses Muscarinic acetylcholine receptor M1 (Homo sapiens) (UniProt P11229). The experiment in a line: Cholinergic receptor muscarinic 1 (CHRM1) small molecule agonists, cell-based qHTS assay (AID 1963589). Further: nearly all actives have a fitted effect of over 35% in size. In short, it runs like this: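 CHO cells stably expressing human CHRM1, seeded 18 h at 37 C/5% CO2, dye-loaded 1 h at 37 C, then given compound in agonist mode; intracellular calcium fluorescence read kinetically at 1 s intervals. Fifteen concentrations, three independent runs.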

Assay [13] is described as follows: cAMP Responsive Elements (CRE) small molecule antagonists, cell-based qHTS assay (AID 1963591; active means well fitted inhibition curve with a large enough effect in the signal ratio in the repeat runs, not every such curve was filed as active; the % refers to the signal ratio). In short, it runs like this: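 CRE-bla HEK293T cells were plated 18 h at 37 °C/5% CO2, pinned with compound in DMSO, then stimulated with NKH477 at 0.25 uM final for 3 h. LiveBLAzer B/G FRET substrate was added and plates incubated 2 h at room temperature.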
Assay [14] concerns the target Beta-2 adrenergic receptor (Homo sapiens) (UniProt P07550). The assay is described as follows: Adrenergic beta2 receptor (ADRB2) small molecule antagonists, cell-based qHTS assay (AID 1963592). Further: series mostly up to about 92 µM; nearly all actives have a fitted effect of over 50% in size. In short, it runs like this: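 Cells (CHO, stable ADRB2 overexpression) incubated 18-20hr at 37C; compounds added from DMSO; agonist mix (1nM isoproterenol, 100uM IBMX, 25uM Ro-20-1724) added; 0.5hr RT; d2-cAMP and anti-cAMP-cryptate added; 1hr RT; 665/615 nm read.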

For assay [15], the target named is D(2) dopamine receptor (Homo sapiens) (UniProt P14416). The assay is described as follows: Dopamine D2 receptor (DRD2) small molecule agonists, cell-based qHTS assay (AID 1963594). Further: nearly all actives have a fitted effect of over 35% in size. Further: potency means the concentration at half of the fitted maximal effect. In short, it runs like this:
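HEK293 cells stably expressing human DRD2, pre-treated with PDE inhibitor Ro20-1724 (0.1 mM final) and compound 10 min at room temperature, then stimulated with NKH477 (200nM […]) for 30 min. cAMP read by HTRF (665/620 nm).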

In assay [16] the target is Muscarinic acetylcholine receptor M1 (Homo sapiens) (UniProt P11229). The assay is described as follows: Cholinergic receptor muscarinic 1 (CHRM1) small molecule antagonists, cell-based qHTS assay (AID 1963588). Further: nearly all actives have a fitted effect of over 40% in size. In short, it runs like this:
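CHRM1-CHO calcium-flux assay, antagonist mode. Cells were seeded 18 h, dye-loaded 1 h at 37 C and given compound for 5 min at RT, then acetylcholine was added at 50nM. FDSS fluorescence was read 3 min; 15 concentrations, three runs.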

Assay [17] is described as follows: cAMP Responsive Elements (CRE) small molecule agonists, cell-based qHTS assay (AID 1963590). The gist of the method: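 CRE-bla HEK 293T cells in DMEM with 10% dialyzed FBS, NEAA, pyruvate and 25 mM HEPES were plated 18 h at 37 C/5% CO2, then exposed to compounds in DMSO for 3 h before LiveBLAzer B/G FRET substrate addition.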
Assay [18] addresses Beta-2 adrenergic receptor (Homo sapiens) (UniProt P07550). The assay is described as follows: Adrenergic beta2 receptor (ADRB2) small molecule agonists, cell-based qHTS assay (AID 1963593).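 Further: CHO cells stably overexpressing human ADRB2.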 The gist of the method:
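CHO cells stably over-expressing ADRB2 were plated overnight at 37C, then dosed with compounds plus a stimulation mix containing 100uM IBMX and 25uM Ro-20-1724 for 0.5hr at room temperature. cAMP was measured by HTRF competition, 1hr.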

The target in assay [19] is D(2) dopamine receptor (Homo sapiens) (UniProt P14416). The assay is described as follows: Dopamine D2 receptor (DRD2) small molecule antagonists, cell-based qHTS assay (AID 1963595; active means well fitted inhibition curve with a large enough effect in the signal ratio in the repeat runs, with a control signal flat; the % refers to the signal ratio). The gist of the method: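 Antagonism was scored as restored cAMP in HEK293-DRD2 cells. These cells were stimulated with 200 nM NKH477 and 12 nM quinpirole for 30 min at room temperature, in the presence of 0.1 mM Ro20-1724.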
Chain of D(2) dopamine receptor (Homo sapiens) (P14416 whole entry, looked up): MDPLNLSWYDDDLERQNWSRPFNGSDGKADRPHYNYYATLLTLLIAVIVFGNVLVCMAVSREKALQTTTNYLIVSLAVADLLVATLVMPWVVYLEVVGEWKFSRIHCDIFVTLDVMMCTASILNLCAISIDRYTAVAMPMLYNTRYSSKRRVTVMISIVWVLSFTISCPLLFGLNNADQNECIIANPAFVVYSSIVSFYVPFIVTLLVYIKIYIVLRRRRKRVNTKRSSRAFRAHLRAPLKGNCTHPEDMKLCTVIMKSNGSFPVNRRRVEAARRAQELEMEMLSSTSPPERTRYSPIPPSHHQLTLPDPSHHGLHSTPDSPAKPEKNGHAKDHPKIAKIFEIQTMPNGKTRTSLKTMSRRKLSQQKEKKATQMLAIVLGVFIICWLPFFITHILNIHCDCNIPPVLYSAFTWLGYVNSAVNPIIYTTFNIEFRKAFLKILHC

A number with no mark means an inactive call. Records with an inconclusive call do not appear. Active and inactive are the calls of the source. Unless noted, the call rests on the fitted dose curve.
On the % scale 0 is the no-effect control and ±100 the full control effect.

Chain of KiSS-1 receptor (Homo sapiens) (Q969F8 whole entry, looked up): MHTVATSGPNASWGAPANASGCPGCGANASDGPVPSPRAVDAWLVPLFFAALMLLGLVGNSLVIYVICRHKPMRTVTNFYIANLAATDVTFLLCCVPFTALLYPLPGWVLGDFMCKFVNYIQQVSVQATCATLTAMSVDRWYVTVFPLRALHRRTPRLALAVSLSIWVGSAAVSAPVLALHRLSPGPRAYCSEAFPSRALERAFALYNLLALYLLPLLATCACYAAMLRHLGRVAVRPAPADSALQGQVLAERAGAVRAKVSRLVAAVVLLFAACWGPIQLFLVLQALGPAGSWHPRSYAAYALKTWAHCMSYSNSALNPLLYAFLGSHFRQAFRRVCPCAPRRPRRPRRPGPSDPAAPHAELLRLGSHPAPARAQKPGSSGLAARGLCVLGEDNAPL
Chain of 5-hydroxytryptamine receptor 2A (Homo sapiens) (P28223 whole entry, looked up): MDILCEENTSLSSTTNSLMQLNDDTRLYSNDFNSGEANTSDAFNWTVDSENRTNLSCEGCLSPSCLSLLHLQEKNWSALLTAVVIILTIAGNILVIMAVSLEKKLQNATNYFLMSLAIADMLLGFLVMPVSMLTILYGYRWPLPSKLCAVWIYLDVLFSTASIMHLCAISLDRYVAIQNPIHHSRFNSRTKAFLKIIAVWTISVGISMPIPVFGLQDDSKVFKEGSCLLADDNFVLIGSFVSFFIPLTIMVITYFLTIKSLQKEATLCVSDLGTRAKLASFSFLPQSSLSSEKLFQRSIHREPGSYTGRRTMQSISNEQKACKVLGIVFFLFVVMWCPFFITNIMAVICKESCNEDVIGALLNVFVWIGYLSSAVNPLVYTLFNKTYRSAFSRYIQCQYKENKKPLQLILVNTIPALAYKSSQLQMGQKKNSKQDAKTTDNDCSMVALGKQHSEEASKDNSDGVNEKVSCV
Chain of Gonadotropin-releasing hormone receptor (Homo sapiens) (P30968 whole entry, looked up): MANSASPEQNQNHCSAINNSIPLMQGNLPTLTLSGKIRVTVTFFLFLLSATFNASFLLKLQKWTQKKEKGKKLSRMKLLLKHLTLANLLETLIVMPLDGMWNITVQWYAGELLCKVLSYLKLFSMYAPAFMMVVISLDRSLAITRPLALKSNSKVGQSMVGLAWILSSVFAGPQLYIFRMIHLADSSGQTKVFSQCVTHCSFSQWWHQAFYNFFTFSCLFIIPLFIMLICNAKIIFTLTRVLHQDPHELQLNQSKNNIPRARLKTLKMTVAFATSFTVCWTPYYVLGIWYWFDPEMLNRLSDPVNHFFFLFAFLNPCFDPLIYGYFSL
Chain of Muscarinic acetylcholine receptor M1 (Homo sapiens) (P11229 whole entry, looked up): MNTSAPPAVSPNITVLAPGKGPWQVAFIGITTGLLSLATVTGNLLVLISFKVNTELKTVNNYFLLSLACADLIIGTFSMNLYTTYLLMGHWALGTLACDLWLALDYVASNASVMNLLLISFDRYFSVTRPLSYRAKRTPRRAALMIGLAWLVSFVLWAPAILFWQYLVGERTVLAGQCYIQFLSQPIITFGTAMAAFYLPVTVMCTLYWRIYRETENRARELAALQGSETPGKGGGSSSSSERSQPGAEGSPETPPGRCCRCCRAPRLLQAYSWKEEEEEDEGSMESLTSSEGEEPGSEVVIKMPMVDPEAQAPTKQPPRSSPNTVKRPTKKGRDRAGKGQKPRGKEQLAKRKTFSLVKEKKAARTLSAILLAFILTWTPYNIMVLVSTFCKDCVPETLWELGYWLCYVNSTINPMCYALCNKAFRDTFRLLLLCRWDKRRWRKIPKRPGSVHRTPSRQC
Chain of Beta-2 adrenergic receptor (Homo sapiens) (P07550 whole entry, looked up): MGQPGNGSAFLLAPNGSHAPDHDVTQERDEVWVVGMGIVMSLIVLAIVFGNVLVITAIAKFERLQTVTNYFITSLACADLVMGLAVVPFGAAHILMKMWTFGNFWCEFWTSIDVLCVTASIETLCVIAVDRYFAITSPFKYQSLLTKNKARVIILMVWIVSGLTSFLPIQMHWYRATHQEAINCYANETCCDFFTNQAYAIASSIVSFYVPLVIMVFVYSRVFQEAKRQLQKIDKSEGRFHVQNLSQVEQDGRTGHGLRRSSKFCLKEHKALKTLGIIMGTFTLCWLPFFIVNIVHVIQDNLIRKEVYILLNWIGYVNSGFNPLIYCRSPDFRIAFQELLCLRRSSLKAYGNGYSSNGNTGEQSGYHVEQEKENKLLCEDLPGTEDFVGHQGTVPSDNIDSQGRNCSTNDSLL

For `CC(C)(CO)[C@@H](O)C(=O)NCCC(=O)O`, the Potency result in assay [1], in [2], in assay [3], in [4], in [5] and in assay [6] was “inactive” in each case. In addition, the Potency result in assay [7], in assay [8], in assay [9], in assay [10], in [11] and in assay [12] was “inactive” in each case. Further, the Potency entry in assay [13], in assay [14] and in assay [15] was “inactive” each time.
For the molecule `O=C1OC(=O)c2c(Cl)c(Cl)c(Cl)c(Cl)c21`, the Potency result in [1], in assay [2], in [3], in [4], in [5] and in [6] was “inactive” throughout. Further, the Potency entry in assay [7], in [8], in assay [9], in [10], in assay [11] and in [16] was “inactive” each time. For the same molecule, the Potency entry in assay [12], in [17], in [13], in assay [14], in [18] and in [19] was “inactive” each time.
As to `CCSC(=O)N(CC)CC`, the Potency result in assay [1], in [2], in [3], in assay [4], in assay [5] and in assay [6] was “inactive” in each case. Besides, the Potency result in assay [7], in assay [8], in assay [9], in assay [10], in [11] and in assay [16] was “inactive” throughout. In addition, the Potency entry in assay [12], in assay [17], in [13], in assay [14], in assay [18] and in assay [15] was “inactive” throughout. Further, the Potency result in [19] was “inactive”.
Turning to `C[Si](C)=O`, the results for the activity change, negative = cytotoxicity in [1], in assay [6] and in [7] were 4.07% [at 8.39 µM], 7.59% [at 5.99 µM] and 11.3% [at 5.99 µM], respectively. Moreover, the activity, positive = activation in assay [2] was -5.78% [at 8.39 µM]. In addition, in [3], the activity change was -0.63% [at 5.22 µM, hits give high values]. For the same molecule, the activation is -1.56% [at 6.97 µM] in assay [4]; 0.129% [at 5.23 µM] in [5]; -0.704% [at 5.99 µM] in assay [9]; 3.07% [at 7.02 µM] in assay [11]; 0.243% [at 6.97 µM] in [12]; 7.37% [at 8.39 µM] in assay [18]. Further, the activation in assay [15] is 4.84% [at 8.39 µM]. The figures for the activity, negative = inhibition in assay [10] and in assay [16] were 1.83% [at 5.62 µM] and -3.21% [at 5.58 µM], respectively. For the same molecule, the activity change, negative = inhibition was -3.7% [at 8.39 µM] in assay [13], -1.43% [at 8.39 µM] in assay [14] and 6.58% [at 8.38 µM] in assay [19].
As for `CCCCCCCCCCCCI`, the Potency entry in [1], in assay [2], in assay [3], in [4], in assay [5] and in assay [6] was “inactive” throughout. Further, the Potency result in assay [7], in [8], in [9], in assay [10], in assay [11] and in [12] was “inactive” in each case. In addition, the Potency result in [17], in [13], in [14] and in assay [19] was “inactive” in each case. For the same molecule, the Potency in assay [15] is 54.7 µM (active).
For `Cc1cccc(Cl)c1`, the Potency entry in assay [1], in [2], in assay [3], in assay [4], in [5] and in assay [6] was “inactive” in each case. Moreover, the Potency result in assay [7], in assay [8], in [9], in [10], in assay [11] and in [16] was “inactive” each time. The Potency result in [12], in [17], in assay [13], in [14] and in assay [15] was “inactive” each time.
Consider `O=C[C@H](O)[C@H](O)[C@H](O)CO`, for which the Potency entry in assay [1], in assay [2], in [3], in assay [4], in assay [5] and in assay [6] was “inactive” in each case. Besides, the Potency entry in [7], in assay [8], in assay [9], in [10], in assay [11] and in assay [16] was “inactive” in each case. Moreover, the Potency entry in [12], in assay [17], in [13], in [14], in [18] and in assay [15] was “inactive” each time. In assay [19], the Potency result is “inactive”.
As for `CCCCNc1ccccc1`, the Potency entry in [1], in assay [2], in assay [3], in assay [4], in assay [5] and in [6] was “inactive” each time. Moreover, the Potency entry in assay [7], in [8], in assay [9], in [11], in assay [16] and in assay [12] was “inactive” throughout. Further, the Potency result in assay [17], in [13], in assay [14], in assay [15] and in [19] was “inactive” throughout.

(Values after PubChem BioAssay (Tox21).)
